The structures appear in SMILES notation. “And” between values parts separate entries of the source, which are not always exact repeats. Equal values may be shown once. About 83,000 compounds went through this panel and 20% of them were active in at least one assay; those are over-represented in the sample as a whole.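 Each cell line was grown in a 96-well plate and treated with one concentration of compound for 48 hours. Values below 10 were considered active.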 Unmarked numbers belong to inactive results. The source made the active and inactive calls.

Holding throughout (test): NCI-60 one-dose screen, 48 h (100 = growth as untreated, 0 = no growth, -100 = all killed)
Conditions in all cases: 10 µM unless noted

Assay [1] has as its system HCT-15 colon.
Assay [2] has as its system HT29 colon.
Assay [3] concerns SNB-75 CNS.
Assay [4] relates to SNB-19 CNS.
The subject of assay [5] is U251 CNS.
Assay [6] concerns PC-3 prostate.
Assay [7] deals with SK-MEL-5 melanoma.
Assay [8] relates to UACC-62 melanoma.
The subject of assay [9] is SK-MEL-28 melanoma.
Assay [10] has as its system LOX IMVI melanoma.

On to `O=S(OO)c1cc(Cl)c(O)c(Cl)c1` (stereo not drawn), for which the growth in [1] is 99.2%; in [2], 113%; in assay [3], 78.5%; in assay [4], 104%; in assay [5], 94%; in assay [6], 94.7%. Moreover, the growth is 104% in assay [7], 101% in [8] and 98.9% in assay [9].
With `O=P1(N(CCCl)CCCl)NCCCO1` (stereo not drawn), the growth in assay [1] was 106%; in assay [2], 102%; in assay [3], 102%; in [4], 102%; in [5] it was 96.8%; in assay [6], 106%. For the same compound, the growth in [7] was 103%; in assay [8] it was 94.4%; in assay [9], 114%.
As to `CC1=C2[C@H]3OC(=O)[C@@H](C)[C@@H]3CC[C@@]2(C)C=CC1=O`, the growth in [1] is 95.3%; in assay [2] it was 118%; in [3], 88.3%; in [4] it was 110%; in [5], 101%; in assay [6] it was 50.5%. In addition, the growth in assay [7] is 112%; in assay [8], 93%; in assay [9], 122%.
In the case of `O=C/C=C/c1ccco1`, the growth in assay [1] is 106%; in assay [2], 95.1%; in [3] it was 80.5%; in assay [4], 106%; in assay [5] it was 95.1%; in assay [6], 83.7%. Moreover, the growth was 113% in assay [7], 98.2% in assay [10] and 114% in [9].
As for `O=[N+]([O-])c1ccc(OCc2ccc(S(=O)(=O)F)c(Cl)c2)c(Cl)c1`, the growth in assay [1] was 84.6%; in [2], 99.2%; in assay [3], 92.8%; in assay [4], 108%; in [5] it was 107%; in assay [6], 91.4%. Moreover, the growth is 99.6% in [7], 92.6% in assay [8] and 119% in [9].
Regarding `CC[C@H](C)[C@H](NC(=O)c1ncccn1)C(=O)N(C)[C@H](C[C@@H](OC(C)=O)c1nc(C(=O)N[C@@H](Cc2ccccc2)C[C@H](C)C(=O)OC)cs1)C(C)C`, the growth in [1] is 10.3%; in [2] it was -2.02% (active); in [3], -3.1% (active); in assay [4], 44.1%; in [5], 16.7%; in [6], 27.7%. Also, the growth is 21.5% in assay [7], 46.9% in assay [8] and 50.3% in assay [9].
In the case of `Cn1cc(-c2csc(-c3cn(CCCCN4CCOCC4)c4ccc(F)cc34)n2)c2cccnc21`, the growth was 61.7% in assay [1]; -64% (active) in [2]; 61.9% in assay [3]; 88.2% in assay [4]; 67.3% in [5]; 49.3% in [6]. Also, the values for the growth in assay [7], in [8] and in assay [9] were 48.1%, 22.8% and -87.1% (active), respectively.
As for `COc1cc(-c2ccc(N)c(OC)c2)ccc1N`, the growth in assay [1] was 110%; in [2], 97.5%; in assay [3], 76.9%; in [4], 102%; in assay [5] it was 99.2%; in assay [6], 105%. Besides, the values for the growth in assay [7] and in assay [10] were 105% and 88.9%, respectively.
On to `CC[C@H](C)[C@H](NC(=O)CN(C)C)C(=O)N(C)[C@H](C[C@@H](OC(C)=O)c1nc(C(=O)NC23C4C5C2C2C3C4C52C(=O)OC)cs1)C(C)C` (stereo partly drawn), for which the growth in assay [1] was 14.7%; in [2] it was 2.31% (active); in assay [3], 30.1%; in assay [4] it was 40.2%; in [5], 16.7%; in assay [6], 25.6%. For the same compound, the growth in assay [7] is 5.45% (active); in [8], 29.9%; in [9] it was 61.5%.
On to `N#CCCc1ccccc1`, for which the growth in [1] is 98.3%; in assay [2] it was 104%; in assay [3], 86.3%; in [4], 97.7%; in [5] it was 105%; in assay [6], 108%. The growth is 99.6% in assay [7], 97.2% in [8] and 108% in [9].
For the compound `Cc1cc[c-]cc1.Fc1c[c-]c(-c2ccccn2)c(F)c1.N#CCC[PH+](CCC#N)c1ccccc1.[Pt+2]`, the growth in assay [1] is 22.1%; in assay [2], 37.2%; in assay [3], 49.9%; in assay [4], 62.3%; in assay [5] it was 56.9%; in [6] it was 29.4%. The growth is 68.6% in assay [7], 9.83% (active) in assay [8] and 42.7% in assay [9].
For `N#Cc1ccc(Cl)cc1`, the growth was 110% in assay [1]; 84.4% in assay [2]; 101% in [3]; 108% in assay [4]; 105% in assay [5]; 129% in assay [6]. Besides, the growth in assay [7] was 106%; in assay [8] it was 104%; in assay [9], 117%.
As to `CCCCn1c(=O)c(C(=O)NCc2ccccc2Cl)c(O)c2ccccc21`, the growth in [1] is 48.6%; in [2] it was 75.5%; in assay [3], 98.4%; in [4], 82.6%; in assay [5], 68.2%; in [6], 34.1%. Besides, the growth in assay [7] is 72.7%; in [8] it was 88.5%; in assay [9] it was 103%.
On to `C/C(=C\c1ccn(-c2ccc(N)cc2F)n1)[C@@H]1C[C@@H]2O[C@]2(C)CCC[C@H](C)[C@H](O)[C@@H](C)C(=O)C(C)(C)[C@@H](O)CC(=O)O1`, for which the growth is 14% in [1]; 13.1% in assay [2]; -6.93% (active) in assay [3]; 26% in [4]; 18.9% in assay [5]; 17% in assay [6]. For the same compound, the values for the growth in assay [7], in assay [8] and in [9] were 8.85% (active), 11.6% and 54.5%, respectively.
As to `C[C@]12CCC3[C@@H](C[C@@H]4SC(Nc5ccccc5)=N[C@@]45CC(=O)CC[C@]35C)[C@@H]1CCC2=O` (stereo partly drawn), the growth in [1] is 1.93% (active); in assay [2], -55.6% (active); in [3], 41.5%; in [4], 21.9%; in [5], -82.4% (active); in assay [6], -16.1% (active). The growth is 26.3% in assay [7], -1.09% (active) in assay [8] and 1.73% (active) in [9].
In the case of `COc1ccc2c(c1)C1(C)CCN(C)CC(C1)C2O` (stereo not drawn), the growth in [1] is 97.6%; in [2], 98.5%; in [3] it was 84.2%; in assay [4], 103%; in assay [5], 99.3%; in [6], 88.6%. The growth in [7] is 99.5%; in assay [8] it was 108%; in [9] it was 108%.
On to `CC1=CC(=O)CCC12CCOC2=O` (stereo not drawn), for which the growth in [1] is 98.7%; in assay [3] it was 91.3%; in assay [5] it was 99.1%; in [6], 111%; in assay [7], 103%; in assay [8] it was 87%. Moreover, the figures for the growth in assay [10] and in [9] were 95.6% and 95.9%, respectively.
As to `CC(C)c1cccc(C(C)C)c1O`, the growth in [1] is 99.1% and 107%; in assay [3], 109% and 81.4%; in assay [4] it was 123% and 94%; in [5], 97.2% and 99.7%; in assay [6], 99.7% and 93.8%; in assay [7], 110%. Also, the growth in assay [8] is 118% and 92.1%; in [10], 96.9% and 105%; in assay [9], 115% and 104%.
Take `O=C(NC1=NCC[Se]1)c1ccccc1O`: the growth in assay [1] is 82%; in [3], 67.3%; in assay [4], 68.5%; in assay [5] it was 44%; in assay [6], 54.9%; in [7], 80.9%. Moreover, the growth in [8] was 76.2%; in [10] it was 42.9%; in assay [9], 61.3%.
`C[C@]12CCc3sc(Nc4ccc(F)cc4)nc3C1=CC[C@@H]1[C@@H]2CC[C@]2(C)C(=O)CC[C@@H]12`: the growth in assay [1] was 32.2%; in [3], 66.7%; in [4], 67.4%; in assay [5] it was 47.2%; in [6], 64.3%; in assay [7] it was 71.3%. The figures for the growth in [8], in assay [10] and in assay [9] were 69.6%, 56.6% and 46.5%, respectively.
In the case of `NC(=O)c1c(Br)c(Br)c(Br)c(Br)c1C(=O)O` (tested in a mixture with another compound), the growth is 92.8% and 106% in assay [1]; 115% and 95.8% in [3]; 96.6% and 104% in assay [4]; 95.4% and 96.2% in assay [5]; 90.8% and 86.6% in [6]; 95.2% and 101% in assay [7]. For the same compound, the growth in assay [8] is 83.7% and 104%; in assay [9], 110% and 108%.
Regarding `O=[N+]([O-])c1ccc(CI)cc1`, the growth is 8.86% (active) in assay [1]; 96.4% in [3]; 106% in assay [4]; 95.6% in assay [6]; 79.6% in assay [8].
As to `Cc1ccc(NC2=N[C@]34CC(=O)CC[C@]3(C)[C@H]3CC[C@]5(C)C(=O)CC[C@H]5[C@@H]3C[C@@H]4S2)c(C)c1`, the growth in assay [1] was 0.807% (active); in [3], 35.1%; in assay [4], 44%; in [5] it was 18.4%; in assay [6] it was 15.8%; in assay [7], 51.4%. Moreover, the values for the growth in assay [8], in assay [10] and in assay [9] were 39%, -16.6% (active) and 50.8%, respectively.
As to `C[C@]12CC[C@H]3[C@@H](CC=C4c5nc(N)sc5CC[C@@]43C)[C@@H]1CC[C@@H]2O`, the growth in [1] is 98.4%; in [3], 89.9%; in assay [4], 99.2%; in assay [5], 97.4%; in assay [6] it was 98.5%; in assay [7] it was 98.5%. For the same compound, the growth in assay [8] is 87.8%; in [9], 113%.

The values are drawn from PubChem BioAssay (NCI).
